# Records with an inconclusive call do not appear. Calls of active or inactive are those of the source. How the source made its calls: active means hit-call score of the fitted dose curve at least 0.9, where 1 is the maximum; inconclusive means response in the unintended direction; inactive means score below 0.9.
# Columns and labels:
# [1] = target: bovine Estrogen Receptor (ER), ESR1 (gene 407238) (UniProt P49884); experiment: NVS_NR_bER: NovaScreen (NVS) Nuclear Receptor Binding Assay for bovine Estrogen Receptor (ER) (AID 2283345);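 further: actives lower the bound radioligand count which means they displace the ER ligand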
# Outline: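 Displacement of a radioligand from estrogen receptor in bovine uterine membrane preparations; scintillation signal taken at 18 hours, DMSO as baseline. Single-concentration duplicates (25 uM) preceded concentration-response follow-up of actives.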
# [2] = target: Estrogen receptor (Homo sapiens) (UniProt P03372); experiment: OT_ER_ERaERa_1440: Odyssey Thera (OT) 24-hour HEK293T Protein-Complementation Assay for Estrogen Receptor-alpha/-alpha Homodimer (AID 2283349);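 further: hits raise fluorescence above DMSO for agonists and antagonists alike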
# Sequence of Estrogen receptor (Homo sapiens) (P03372 whole entry, looked up, the tested form may be a part): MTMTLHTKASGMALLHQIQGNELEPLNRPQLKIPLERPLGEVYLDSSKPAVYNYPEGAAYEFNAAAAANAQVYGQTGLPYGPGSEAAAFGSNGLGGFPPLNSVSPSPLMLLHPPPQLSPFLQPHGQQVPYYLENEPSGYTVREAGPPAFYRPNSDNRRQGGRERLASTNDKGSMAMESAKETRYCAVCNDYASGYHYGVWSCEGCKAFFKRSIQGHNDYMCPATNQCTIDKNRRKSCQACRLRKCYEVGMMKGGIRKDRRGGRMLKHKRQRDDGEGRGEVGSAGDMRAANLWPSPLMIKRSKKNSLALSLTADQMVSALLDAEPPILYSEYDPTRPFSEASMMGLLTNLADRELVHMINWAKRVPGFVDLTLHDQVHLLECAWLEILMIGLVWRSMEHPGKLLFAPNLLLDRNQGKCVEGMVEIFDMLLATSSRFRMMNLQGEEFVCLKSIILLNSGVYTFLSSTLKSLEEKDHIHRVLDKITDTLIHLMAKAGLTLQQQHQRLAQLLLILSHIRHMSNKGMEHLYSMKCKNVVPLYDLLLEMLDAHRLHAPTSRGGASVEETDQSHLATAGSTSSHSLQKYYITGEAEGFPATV
# Outline: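 HEK293T cells stably expressing the human ER alpha ligand-binding domain (aa 310-547) as a homodimer PCA were dosed for 24 hours. Fluorescence intensity was read by laser scanning cytometry, and gain of signal was fitted relative to DMSO vehicle.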
# [3] = target: Estrogen receptor (Homo sapiens) (UniProt P03372); experiment: OT_ER_ERaERa_0480: Odyssey Thera (OT) 8-hour HEK293T Protein-Complementation Assay for Estrogen Receptor-alpha/-alpha Homodimer (AID 2283351);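 further: rise in fluorescence from reassembled reporter fragments on ERα LBD homodimer in nucleus or whole cell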
# Outline: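 HEK293T, stable ERα LBD (aa 310-547) PCA homodimer; 8 h compound exposure; fluorescence intensity, laser scanning cytometer; positive fitting direction, DMSO baseline.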
# [4] = target: rat Gamma-Aminobutyric Acid Type A Receptor BDZ, alpha 6 site (GABARa6), Gabra6 (gene 29708) (UniProt P30191); experiment: NVS_LGIC_rGABARa6: NovaScreen (NVS) Ligand-Gated Ion Channel Assay for rat Gamma-Aminobutyric Acid Type A Receptor BDZ, alpha 6 site (GABARa6) (AID 2283339)
# Outline: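 Rat cerebellar membranes; radioligand binding, filtration and scintillation counting, read 1 h after dosing. Single-concentration duplicate screen at 25 uM, then concentration-response up to 50 uM for actives; loss of signal fitted versus DMSO baseline.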
# [5] = target: Androgen Receptor/SRC-1 Co-activator, AR (gene 367) (UniProt P10275); experiment: OT_AR_ARSRC1_0960: Odyssey Thera (OT) 16-hour HEK293T Protein-Complementation Assay for Androgen Receptor/SRC-1 Co-activator (AID 2283353);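 further: actives raise the signal above DMSO so potency reflects increased AR and SRC-1 complex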
# Sequence of Androgen Receptor/SRC-1 Co-activator, AR (gene 367) (P10275 whole entry, looked up, the tested form may be a part): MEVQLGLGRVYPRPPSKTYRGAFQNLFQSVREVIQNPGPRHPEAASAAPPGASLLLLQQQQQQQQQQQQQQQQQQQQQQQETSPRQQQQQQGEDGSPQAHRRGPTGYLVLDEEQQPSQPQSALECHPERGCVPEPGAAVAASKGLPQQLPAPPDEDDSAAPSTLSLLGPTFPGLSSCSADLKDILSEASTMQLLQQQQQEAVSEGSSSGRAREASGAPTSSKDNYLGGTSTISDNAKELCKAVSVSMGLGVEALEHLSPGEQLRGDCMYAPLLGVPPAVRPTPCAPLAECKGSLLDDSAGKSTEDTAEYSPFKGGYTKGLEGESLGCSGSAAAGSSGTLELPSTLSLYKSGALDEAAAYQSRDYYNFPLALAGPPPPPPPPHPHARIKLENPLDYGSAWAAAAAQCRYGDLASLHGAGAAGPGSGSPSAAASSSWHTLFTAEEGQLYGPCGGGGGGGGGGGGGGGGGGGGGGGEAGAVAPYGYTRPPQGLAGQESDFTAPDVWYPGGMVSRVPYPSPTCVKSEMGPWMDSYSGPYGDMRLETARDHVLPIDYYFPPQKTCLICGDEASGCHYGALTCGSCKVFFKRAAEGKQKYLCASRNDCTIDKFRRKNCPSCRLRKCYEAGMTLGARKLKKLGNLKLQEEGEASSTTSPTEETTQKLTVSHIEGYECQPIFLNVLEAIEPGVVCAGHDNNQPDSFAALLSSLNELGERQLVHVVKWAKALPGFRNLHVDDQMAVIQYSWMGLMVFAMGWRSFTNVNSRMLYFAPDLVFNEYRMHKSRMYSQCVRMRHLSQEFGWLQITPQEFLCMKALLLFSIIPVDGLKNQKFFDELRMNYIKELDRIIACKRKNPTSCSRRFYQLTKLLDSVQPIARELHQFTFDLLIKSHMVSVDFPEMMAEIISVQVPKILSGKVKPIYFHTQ
# Outline: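 Split-Venus PCA, AR/SRC-1 fusions, stable HEK293T; 16 h compound exposure; imaged at 488 and 635 nm; N/C ratio (488 nm channel), min 400 cells/image; positive-direction fit, DMSO baseline.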
# [6] = target: Androgen Receptor/SRC-1 Co-activator, AR (gene 367) (UniProt P10275); experiment: OT_AR_ARSRC1_0480: Odyssey Thera (OT) 8-hour HEK293T Protein-Complementation Assay for Androgen Receptor/SRC-1 Co-activator (AID 2283354);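 further: hits raise the complementation signal above DMSO so AC50 marks enhancers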
# Outline: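 HEK293T cells stably expressing AR and SRC-1 fused to Venus YFP fragments, imaged 8 h after dosing. Complementation fluorescence scored as nuclear/cytoplasmic ratio at 488 nm in at least 400 cells per image; gain fitted versus DMSO.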
# [7] = target: Estrogen receptor beta (Homo sapiens) (UniProt Q92731); experiment: OT_ER_ERbERb_0480: Odyssey Thera (OT) 8-hour HEK293T Protein-Complementation Assay for Estrogen Receptor-beta/-beta Homodimer (AID 2283357);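 further: active means signal gain over DMSO baseline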
# Sequence of Estrogen receptor beta (Homo sapiens) (Q92731 whole entry, looked up, the tested form may be a part): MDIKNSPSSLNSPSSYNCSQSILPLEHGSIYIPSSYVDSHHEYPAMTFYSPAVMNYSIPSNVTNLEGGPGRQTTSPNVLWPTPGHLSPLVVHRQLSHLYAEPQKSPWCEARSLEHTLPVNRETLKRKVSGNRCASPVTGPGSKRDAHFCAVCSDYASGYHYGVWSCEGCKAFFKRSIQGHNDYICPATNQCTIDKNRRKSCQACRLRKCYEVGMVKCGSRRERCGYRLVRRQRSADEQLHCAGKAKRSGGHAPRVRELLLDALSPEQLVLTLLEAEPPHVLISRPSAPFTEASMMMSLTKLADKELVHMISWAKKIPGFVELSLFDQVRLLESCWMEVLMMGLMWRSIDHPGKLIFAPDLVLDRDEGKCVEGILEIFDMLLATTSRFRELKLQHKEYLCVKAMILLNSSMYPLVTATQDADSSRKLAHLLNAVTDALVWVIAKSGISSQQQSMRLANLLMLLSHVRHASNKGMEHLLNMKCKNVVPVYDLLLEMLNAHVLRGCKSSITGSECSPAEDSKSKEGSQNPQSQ
# Outline: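 Fluorescence intensity, nuclear for agonists and nuclear plus cytoplasmic for antagonists, was quantified by laser scanning cytometry versus vehicle after 8 h treatment. The cells were HEK293T stably carrying ER beta LBD fragment-complementation partners.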
# [8] = target: T1, Estrogen receptor (Homo sapiens) + Estrogen receptor beta (Homo sapiens) (UniProt P03372+Q92731); experiment: OT_ER_ERaERb_0480: Odyssey Thera (OT) 8-hour HEK293T Protein-Complementation Assay for Estrogen Receptor-alpha/-beta Heterodimer (AID 2283352)
# T1 sequence (P03372 whole entry, looked up, the tested form may be a part): as the sequence (P03372 whole entry, looked up, the tested form may be a part) above
# T1 sequence (Q92731 whole entry, looked up, the tested form may be a part): as the sequence (Q92731 whole entry, looked up, the tested form may be a part) above
# Outline: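 HEK293T cells expressing ER-alpha/ER-beta LBD fusions to complementary reporter fragments were dosed with compound for 8 hours. Heterodimer formation was read as increased nuclear (agonist) or nuclear plus cytoplasmic (antagonist) mean fluorescence intensity versus DMSO vehicle.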
# [9] = target: T1, Estrogen receptor (Homo sapiens) + Estrogen receptor beta (Homo sapiens); experiment: OT_ER_ERaERb_1440: Odyssey Thera (OT) 24-hour HEK293T Protein-Complementation Assay for Estrogen Receptor-alpha/-beta Homodimer (AID 2283356);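 further: heteromer of ER alpha and ER beta binding domains; hits raise reporter fluorescence and both agonists and antagonists give an increase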
# Outline: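 HEK293T cells stably expressing a PCA pair of ERα LBD (aa 310-547) and ERβ LBD (aa 263-489) were dosed for 24 h. Fluorescence intensity increase versus DMSO vehicle was fitted as gain-of-signal.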
# [10] = target: human Peroxisome Proliferator-activated Receptor alpha (PPARa), PPARA (gene 5465) (UniProt Q07869); experiment: NVS_NR_hPPARa: NovaScreen (NVS) Nuclear Receptor Binding Assay for human Peroxisome Proliferator-activated Receptor alpha (PPARa) (AID 2283359);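 further: activity means loss of TR-FRET signal versus DMSO baseline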
# Sequence of human Peroxisome Proliferator-activated Receptor alpha (PPARa), PPARA (gene 5465) (Q07869 whole entry, looked up): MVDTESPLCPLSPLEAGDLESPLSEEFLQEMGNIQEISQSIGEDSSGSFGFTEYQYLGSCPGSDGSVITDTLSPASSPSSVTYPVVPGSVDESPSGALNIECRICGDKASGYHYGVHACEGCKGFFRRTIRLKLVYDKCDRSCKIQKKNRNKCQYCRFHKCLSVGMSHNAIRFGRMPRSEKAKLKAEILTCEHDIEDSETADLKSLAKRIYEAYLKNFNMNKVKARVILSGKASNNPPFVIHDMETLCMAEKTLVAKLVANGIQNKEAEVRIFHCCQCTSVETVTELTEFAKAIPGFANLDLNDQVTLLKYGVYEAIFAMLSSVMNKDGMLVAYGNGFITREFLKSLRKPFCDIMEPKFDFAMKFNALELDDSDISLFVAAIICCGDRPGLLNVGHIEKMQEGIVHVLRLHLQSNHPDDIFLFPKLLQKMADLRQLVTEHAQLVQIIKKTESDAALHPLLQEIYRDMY
# Outline: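 Cell-free TR-FRET binding assay with extracted PPARα protein, read 1 h after dosing. Primary screen in duplicate at 25 uM, with actives retested in concentration series. Loss of signal versus DMSO.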
# [11] = target: Estrogen receptor (Homo sapiens) (UniProt P03372); experiment: NVS_NR_hER: NovaScreen (NVS) Nuclear Receptor Binding Assay for human Estrogen Receptor (ER) (AID 2283348)
# Outline: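 Radioligand competitive displacement binding to estrogen receptor from MCF7 extract, cell-free; 18 h after dosing, scintillation read-out. Primary screen in duplicate at 25 uM; actives followed up in concentration series; loss of signal vs DMSO.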
# [12] = target: rat Mineralocorticoid Receptor (MR), Nr3c2 (gene 25672) (UniProt P22199); experiment: NVS_NR_rMR: NovaScreen (NVS) Nuclear Receptor Binding Assay for rat Mineralocorticoid Receptor (MR) (AID 2283355)
# Outline: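 Cell-free radioligand binding to mineralocorticoid receptor from adrenalectomized rat brain supernatant, scintillation counting after 24 h. Primary screen in duplicate at 25 uM; actives retested in concentration series. Loss of specific binding versus DMSO.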
# [13] = target: PGR (gene 5241) (UniProt P06401); experiment: NVS_NR_hPR: NovaScreen (NVS) Nuclear Receptor Binding Assay for human Progestron Receptor (PR) (AID 2283360);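 further: active means loss of bound radioligand signal versus DMSO baseline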
# Sequence of PGR (gene 5241) (P06401 whole entry, looked up): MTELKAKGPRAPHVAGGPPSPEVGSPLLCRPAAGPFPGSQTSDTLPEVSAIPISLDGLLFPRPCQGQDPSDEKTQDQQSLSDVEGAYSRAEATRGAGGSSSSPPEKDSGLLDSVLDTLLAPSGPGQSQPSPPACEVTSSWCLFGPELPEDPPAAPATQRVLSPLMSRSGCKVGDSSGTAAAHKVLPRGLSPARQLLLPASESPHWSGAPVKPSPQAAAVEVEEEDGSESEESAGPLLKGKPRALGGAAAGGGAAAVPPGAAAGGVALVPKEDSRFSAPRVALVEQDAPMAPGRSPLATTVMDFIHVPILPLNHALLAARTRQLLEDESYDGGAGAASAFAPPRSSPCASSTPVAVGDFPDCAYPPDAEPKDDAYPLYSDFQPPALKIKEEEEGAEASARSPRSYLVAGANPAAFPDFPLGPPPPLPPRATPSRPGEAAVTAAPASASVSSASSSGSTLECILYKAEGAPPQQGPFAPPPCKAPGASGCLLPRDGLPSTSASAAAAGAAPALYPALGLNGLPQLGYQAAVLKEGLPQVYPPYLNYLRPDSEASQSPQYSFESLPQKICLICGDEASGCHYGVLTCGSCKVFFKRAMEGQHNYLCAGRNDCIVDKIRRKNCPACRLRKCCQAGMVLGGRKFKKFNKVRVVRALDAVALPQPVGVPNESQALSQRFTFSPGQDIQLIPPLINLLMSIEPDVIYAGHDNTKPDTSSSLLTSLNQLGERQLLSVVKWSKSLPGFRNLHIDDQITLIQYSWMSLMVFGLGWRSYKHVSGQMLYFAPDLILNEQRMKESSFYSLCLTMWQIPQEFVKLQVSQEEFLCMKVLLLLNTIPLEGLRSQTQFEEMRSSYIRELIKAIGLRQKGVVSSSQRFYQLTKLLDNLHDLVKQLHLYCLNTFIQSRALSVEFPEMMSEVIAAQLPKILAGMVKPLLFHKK
# Outline: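 T47D-derived receptor preparation, cell-free, with tritiated or iodinated radioligand displacement measured by scintillation 18 h post-dosing. Single 25 uM duplicate screen, then concentration series; signal loss relative to DMSO.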
# [14] = target: Retinoic acid receptor alpha (Homo sapiens) (UniProt P10276); experiment: NVS_NR_hRAR_Antagonist: NovaScreen (NVS) Nuclear Receptor Binding Assay for human Retinoic Acid Alpha Receptor Antagonism (RAR) (AID 2283358)
# Sequence of Retinoic acid receptor alpha (Homo sapiens) (P10276 whole entry, looked up): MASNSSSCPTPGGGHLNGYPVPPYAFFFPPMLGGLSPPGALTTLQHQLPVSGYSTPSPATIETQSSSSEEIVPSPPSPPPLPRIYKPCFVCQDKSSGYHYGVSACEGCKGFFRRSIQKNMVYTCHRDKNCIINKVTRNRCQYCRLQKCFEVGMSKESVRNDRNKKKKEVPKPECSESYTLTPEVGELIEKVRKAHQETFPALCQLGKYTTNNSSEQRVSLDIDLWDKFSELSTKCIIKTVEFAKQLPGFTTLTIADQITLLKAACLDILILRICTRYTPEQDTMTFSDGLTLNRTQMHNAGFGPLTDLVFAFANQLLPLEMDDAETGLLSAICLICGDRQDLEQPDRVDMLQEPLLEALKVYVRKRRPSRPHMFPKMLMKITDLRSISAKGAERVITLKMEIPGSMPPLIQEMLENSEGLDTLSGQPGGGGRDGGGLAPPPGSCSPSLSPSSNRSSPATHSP
# Outline: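 Cell-free TR-FRET binding assay with extracted human RARalpha in antagonist mode, read 2 h after dosing. Loss of signal was fitted relative to DMSO; the primary screen used 25 uM in duplicate, with concentration series on follow-up.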
# [15] = target: Retinoic acid receptor alpha (Homo sapiens) (UniProt P10276); experiment: NVS_NR_hRARa_Agonist: NovaScreen (NVS) Nuclear Receptor Binding Assay for human Retinoic Acid Alpha Receptor Agonism (RAR) (AID 2283361)
# Outline: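 Cell-free TR-FRET binding readout with extracted receptor protein, read 2 hours after dosing; gain-of-signal fitted relative to DMSO. Screened in duplicate at 25 uM, actives then run in concentration-response.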
smiles,measurement,setting,value
Brc1ccc(Oc2ccccc2)cc1,outcome,[1],inactive
same,outcome,[2],inactive
same,outcome,[3],inactive
CC(C)(O)c1cnn2c(-c3ccc(F)c(-c4c(F)cccc4C#N)c3)cnc2n1,outcome,[4],inactive
same,AC50,[5],31.7 µM (active)
same,outcome,[6],inactive
same,AC50,[7],95.8 µM (active)
OCCCBr,outcome,[2],inactive
same,outcome,[3],inactive
same,outcome,[8],inactive
same,outcome,[9],inactive
same,outcome,[7],inactive
CC(C)COC(=O)c1ccccc1C(=O)OCC(C)C,outcome,[1],inactive
same,AC50,[2],46.5 µM (active)
same,AC50,[3],31.4 µM (active)
same,AC50,[8],17.2 µM (active)
same,AC50,[9],31.1 µM (active)
same,AC50,[7],25.9 µM (active)
same,outcome,[10],inactive
Clc1ccc(C(c2ccc(Cl)cc2)C(Cl)Cl)cc1,outcome,[11],inactive
same,outcome,[2],inactive
same,outcome,[3],inactive
same,outcome,[10],inactive
ClCCOCCCl,outcome,[7],inactive
Clc1ccc(C(c2ccc(Cl)cc2)C(Cl)(Cl)Cl)cc1,AC50,[7],12.7 µM (active)
CC(C)(OOC(C)(C)c1ccccc1)c1ccccc1,AC50,[5],76.2 µM (active)
same,AC50,[6],71.1 µM (active)
same,AC50,[7],3.31 µM (active)
CN(C)c1ccc(C(=O)c2ccc(N(C)C)cc2)cc1,outcome,[12],inactive
same,outcome,[7],inactive
Nc1cc(Cl)cc(C(=O)O)c1Cl,outcome,[7],inactive
Oc1ccc2ccc3cccc4ccc1c2c34,AC50,[7],12.3 µM (active)
same,outcome,[10],inactive
same,outcome,[13],inactive
Nc1ccc(Oc2ccc(N)cc2)cc1,outcome,[7],inactive
same,outcome,[10],inactive
Nc1ccc([N+](=O)[O-])cc1,outcome,[5],inactive
same,outcome,[6],inactive
same,outcome,[7],inactive
same,outcome,[13],inactive
Cc1cc(N=Nc2ccccc2C)ccc1N,AC50,[5],36 µM (active)
same,AC50,[6],67.5 µM (active)
same,AC50,[7],12.1 µM (active)
same,outcome,[10],inactive
Clc1ccccc1Cl,outcome,[7],inactive
O=C1CCCO1,outcome,[5],inactive
same,outcome,[6],inactive
same,outcome,[7],inactive
COC(=O)c1ccccc1N,outcome,[7],inactive
C=CCc1ccc2c(c1)OCO2,outcome,[7],inactive
same,outcome,[10],inactive
O=[N+]([O-])c1ccc(Oc2ccc(Cl)cc2Cl)cc1,outcome,[7],inactive
CCC(C)c1ccc(O)cc1 (stereo unspecified),AC50,[7],16.3 µM (active)
O=[N+]([O-])C(Br)(CO)CO,outcome,[2],inactive
same,outcome,[3],inactive
same,AC50,[5],71 µM (active)
same,AC50,[6],72.1 µM (active)
same,outcome,[9],inactive
same,outcome,[7],inactive
same,outcome,[10],inactive
C1=Cc2cccc3cccc1c23,outcome,[13],inactive
Cc1ccc(N=C=O)cc1N=C=O,outcome,[13],inactive
COC(=O)Nc1nc2ccccc2[nH]1,AC50,[5],3.78 µM (active)
same,outcome,[6],inactive
same,outcome,[7],inactive
CC(O)CCO (stereo unspecified),outcome,[7],inactive
O=C(O)C1C2CCC(O2)C1C(=O)O (stereo unspecified),outcome,[10],inactive
O=Cc1ccco1,outcome,[13],inactive
CC(C)N(Cc1ccccc1)C(=O)C(C)(C)C,outcome,[5],inactive
same,outcome,[6],inactive
same,AC50,[7],50 µM (active)
c1ccc(NNc2ccccc2)cc1,outcome,[7],inactive
same,outcome,[10],inactive
CN(C)C(=O)Nc1ccc(Cl)cc1,outcome,[7],inactive
CCN(CC)N=O,outcome,[14],inactive
same,outcome,[10],inactive
c1ccc2c(c1)-c1cccc3cccc-2c13,AC50,[7],37 µM (active)
same,outcome,[13],inactive
same,outcome,[15],inactive
CCCCCCCCOC(=O)c1ccc(C(=O)OCCCCCCCC)c(C(=O)OCCCCCCCC)c1,outcome,[7],inactive
same,outcome,[13],inactive
CC(C)(C)OOC(=O)c1ccccc1,outcome,[7],inactive
same,outcome,[10],inactive
CN(C)c1ccccc1,outcome,[7],inactive
c1ccc(C2CO2)cc1 (stereo unspecified),outcome,[12],inactive
same,outcome,[13],inactive
CS(=O)(=O)NC(=O)c1cc(Oc2ccc(C(F)(F)F)cc2Cl)ccc1[N+](=O)[O-],outcome,[10],inactive
Nc1ccc(Cl)cc1N,outcome,[5],inactive
same,outcome,[6],inactive
CCN(CC)CCO,outcome,[7],inactive
same,outcome,[13],inactive
[As]#[In],outcome,[13],inactive
Clc1ccc(Cl)c(Cl)c1,outcome,[7],inactive
CCCCOC(=O)c1ccccc1C(=O)OCc1ccccc1,AC50,[7],12.6 µM (active)
same,outcome,[10],inactive
c1ccc2c(c1)oc1ccccc12,outcome,[7],inactive

# Reference: PubChem BioAssay (EPA / NIEHS)
